Where two headings read alike, the source gives them in different places. In all, about 13,000 compounds went through this assay and about 3,200 (25%) showed an effect of 50% or more. This is one part of the list.

For this assay, the system named is P. falciparum stage V gametocytes. Also noted: BacTiter-Glo ATP luminescence viability of purified stage V gametocytes in 384-well plates, per cent inhibition versus DMSO. As to conditions: 48 h, 5 µM, inhibitor.

Usually % Inhibition stands for the drop in the measured response relative to a control, in per cent. On to `Nc1ncc(-c2ccc(F)cc2)cc1-c1nc2ccc(Cl)cc2[nH]1` [TCMDC-138810], for which the “% Inhibition” value came to -32.19%.

As for `COc1ccc(NC(=O)c2cc(NC(=O)C3(N)CC3)c(=O)n(Cc3ccc(C(N)=O)cc3)c2)cc1` [TCMDC-136554], the “% Inhibition” value amounted to 19.66%.

On to `Cc1cc(NC(=O)N=C(N)N)ccc1Cl` [TCMDC-137470], for which the “% Inhibition” value was 23.53%.

For the compound `N=c1sc2ccccc2n1CC(O)c1ccc(Cl)c(Cl)c1` (stereo not shown) [TCMDC-124031], the “% Inhibition” value was 27.67%.

Consider `O=C(NCc1ccc(S(=O)(=O)N2CCC(CN3CCC(c4c[nH]c5ccccc45)CC3)CC2)s1)c1ccccc1` [TCMDC-140170], for which the “% Inhibition” value amounted to 48.92%.

`CN(C)CCCNc1ncnc2c1[nH]c1ccc(Cl)cc12` [TCMDC-124579]: the “% Inhibition” value came to 36.17%.

Consider `Cc1cc(N[C@@H](Cc2ccccc2)C(=O)NCc2cccc(F)c2)nc(NCCc2ccccc2)n1` [TCMDC-134773], for which the “% Inhibition” value is on record as 75.65%.

As for `COc1cc2ncnc(Nc3ccc(OCc4ccccc4)c(I)c3)c2cc1OC` [TCMDC-131944], the “% Inhibition” value came to -25.01%.

With `CNCc1ccc2nc(-c3coc(Cc4cc(Cl)ccc4OCC(C)C)n3)[nH]c2c1` [TCMDC-136808], the “% Inhibition” value is on record as 13.07%.

As for `COC(=O)c1cc2cccc(NC[C@@H](C)NC[C@H](O)c3cccc(Cl)c3)c2[nH]1` [TCMDC-137770], the “% Inhibition” value is listed as 45%.

For `CC[C@H]1CN2CC[C@H]1C[C@H]2[C@H](OC(=O)c1ccccc1)c1cc(C#N)nc2ccc(OC)cc12` [TCMDC-138208], the “% Inhibition” value is recorded as 28.19%.

Regarding `Cc1ccc2[nH]c(C)c(Br)c(=O)c2c1` [TCMDC-124347], the “% Inhibition” value was 65.99%.

As to `Cc1ccc(C(=O)Nc2ccc(F)c(F)c2F)cc1S(=O)(=O)N1CCCCC1` [TCMDC-124324], the “% Inhibition” value is given as 19.7%.

Turning to `Cc1cc(N[C@@H](CC(C)C)C(=O)NCCc2ccccc2)nc(NCCc2cccs2)n1` [TCMDC-134816], the “% Inhibition” value was 67%.

Turning to `CCCCNC(=O)[C@H](CC1CCCCC1)NC(=O)c1ccc(O)c(-c2ccc(Cl)c(Cl)c2)c1` [TCMDC-140841], the “% Inhibition” value is given as 30.41%.

On to `CC[C@H]1CN2CC[C@@H]1C[C@H]2[C@H](O)c1cc(-c2cc(Cl)cc(Cl)c2)nc2ccc(OC)cc12` [TCMDC-141351], for which the “% Inhibition” value turned out to be 45.7%.

With `CCCc1c(C(=O)OCC)c2cc(O)ccc2n1-c1ccc(OC)cc1` [TCMDC-125126], the “% Inhibition” value was -66.75%.

Turning to `COc1ccc(-c2ccc(NC(=O)c3ccc(C#N)cc3)cc2)cc1CN1CCC(O)CC1` [TCMDC-132522], the “% Inhibition” value is on record as -51.71%.

Regarding `CC(C(=O)OCCOCn1cnc2c(=O)[nH]c(N)nc21)N(C)C(=O)OC(C)(C)C` (stereo not drawn) [TCMDC-137343], the “% Inhibition” value is on record as 21.46%.

As to `Cc1cccc2[nH]c(-c3ccc(-c4ccc(NC(=O)Nc5ccsc5)cc4)cc3)nc12` [TCMDC-133215], the “% Inhibition” value is reported as -35.23%.

In the case of `COc1ccc(OC)c(C(O)C(C)NCc2cc(Cl)ccc2O)c1` (stereo not drawn) [TCMDC-137921], the “% Inhibition” value is on record as 36.34%.

Consider `COc1cc(Nc2ccnc3cc(-c4ccccn4)ccc23)cc(OC)c1OC` [TCMDC-138203], for which the “% Inhibition” value is on record as 0.8769%.

Turning to `CCn1c(-c2nonc2N)nc2c(-c3ccc(CO)o3)ncc(OCCCN)c21` [TCMDC-133807], the “% Inhibition” value was determined as -40.81%.

As for `COc1ccc(CN2CCCN(Cc3cccc(NC(=O)c4ccc(-c5ccccc5)cc4)c3)CC2)cc1` [TCMDC-141839], the “% Inhibition” value is recorded as 80.31%.

On to `COc1ccc(CNCc2cccc(-c3ccc(-c4nc5cccc(C)c5[nH]4)s3)c2)cc1.O=C(O)C(F)(F)F` [TCMDC-132722], for which the “% Inhibition” value is recorded as 2.559%.

`N#Cc1ccc(N(CCOC(=O)c2ccccc2)Cc2ccccc2C(F)(F)F)cc1C(F)(F)F` [TCMDC-135738]: the “% Inhibition” value is -18.34%.

Take `CN1CCN(c2ccc(Nc3ncc(Cl)c(Nc4cccnc4C(N)=O)n3)cc2)CC1` [TCMDC-134164]: the “% Inhibition” value is recorded as -84.83%.

On to `COc1ccc(CNC(=O)c2cnc3c(O)cccc3c2Nc2cccc(NC(=O)c3ccc(Cl)c(Cl)c3)c2)cc1.O=C(O)C(F)(F)F` [TCMDC-139607], for which the “% Inhibition” value stood at 97.23%.

As for `Cc1cc(NCCC(=O)NCCOc2ccccc2)nc(NCc2ccccc2C)n1` [TCMDC-134900], the “% Inhibition” value is recorded as 9.691%.

In the case of `Nc1cc(-c2cccc(Cl)c2)nn1-c1ccnc2cc(Cl)ccc12` [TCMDC-134027], the “% Inhibition” value came to -29.85%.

For the compound `O=C(c1cc(C(=O)NC2CCCCC2)c(=O)n(C2CCCCC2)c1)c1cc(F)ccc1O` [TCMDC-124525], the “% Inhibition” value was determined as 20.48%.

Consider `COc1ccc(-c2ccc(NC(=O)c3cccc(C#N)c3)cc2)cc1CN1CCCC(C(N)=O)C1` (stereo not shown) [TCMDC-132533], for which the “% Inhibition” value stood at 78.38%.

For the compound `CC12CC3CC(C)(C1)CC(Nc1nc(N4CCOCC4)nc4ccccc14)(C3)C2` [TCMDC-123862], the “% Inhibition” value is given as -97.33%.

`O=c1cc(NCCCNCc2cc(Cl)c(Cl)cc2Cl)[nH]c2ccccc12` [TCMDC-139631]: the “% Inhibition” value is recorded as -58.3%.

Consider `Cc1cc([N+](=O)[O-])ccc1NC(=O)Nc1cccc(C(F)(F)F)c1` [TCMDC-124561], for which the “% Inhibition” value is -49.1%.

On to `Oc1cc(Nc2ccnc3cc(-c4cccc(CN5CCOCC5)c4)ccc23)c(F)cc1Cl` [TCMDC-138434], for which the “% Inhibition” value is 12.33%.

Take `C=CCn1c(Sc2ccc(C#N)c([N+](=O)[O-])c2)nnc1-c1ccc(Cl)cc1` [TCMDC-135600]: the “% Inhibition” value is on record as 77.78%.

For the compound `O=C(N[C@H]1CCN(Cc2ccc(OCCN3CCNCC3)c(Br)c2)C1)c1ccc(Cl)c(Cl)c1` [TCMDC-140284], the “% Inhibition” value was 61.32%.

On to `Cc1c(C)c2c(c(C)c1O)CC[C@](C)(C(=O)NC1CCC(CN3CCC(c4c[nH]c5ccccc45)CC3)CC1)O2` (stereo partly shown) [TCMDC-139895], for which, where the note is “% Inhibition”, the “% Inhibition” value is reported as -20.01%.

Take `CC1CCN(Cc2c(O)ccc3c(=O)c(-c4nc5ccccc5s4)c(N)oc23)CC1` [TCMDC-124313]: the “% Inhibition” value is on record as 12.71%.

Take `COc1ccc(CCN(C)CCOc2ccc(NC(=O)c3cc(SC)cc4c(=O)c5ccccc5[nH]c34)cc2)cc1OC` [TCMDC-131957]: the “% Inhibition” value is given as 24.55%.

Regarding `COc1ccc(-c2ccc(S(=O)(=O)Nc3cc4c(cc3OC(C)C)CCN(C)CC4)cc2)cc1` [TCMDC-141487], the “% Inhibition” value is 10.97%.

For the compound `Cc1[nH]c(C)c(-c2ccc(OCc3ccc(F)cc3)cc2)c(=O)c1Br` [TCMDC-138928], the “% Inhibition” value is listed as 4.156%.

On to `COc1ccc(CCNCCCCCCNCCc2ccccc2Cl)cc1OC` [TCMDC-131273], for which the “% Inhibition” value is given as 87.94%.

Turning to `COc1ccc(-c2csc3ncnc(Cl)c23)cc1OC` [TCMDC-125316], the “% Inhibition” value is reported as 38.88%.

For `CC(C)CCNC(=O)c1cnc2c(O)cccc2c1Nc1cccc(NC(=O)c2ccc(F)cc2)c1.O=C(O)C(F)(F)F` [TCMDC-139606], the “% Inhibition” value is 111.5%.

For the compound `O=C(Nc1ccc(Br)cc1)N(CCN1CCOCC1)CC(O)COc1ccc(Cl)c(F)c1` (stereo not shown) [TCMDC-141493], the “% Inhibition” value is recorded as -10.57%.

Take `CS(=O)(=O)CCNCc1nc(-c2ccc3c(Nc4ccc(Oc5ccccn5)cc4)ccnc3c2)cs1` [TCMDC-138438]: the “% Inhibition” value came out at -37.4%.

As to `COc1cccc(Nc2nc(Nc3cccc(C#N)c3)cc(C(F)(F)F)n2)c1` [TCMDC-133462], the “% Inhibition” value came to -24.01%.

For `O=C(Nc1cc(F)cc(F)c1)N1CCOC(CCN2CCC(c3ccccc3)CC2)(c2ccc(Cl)c(Cl)c2)C1` (stereo not shown) [TCMDC-135333], the “% Inhibition” value was determined as 17.76%.

Turning to `CCCC[C@@H](C(=O)NCCc1ccc(Cl)cc1)N1C(=O)CCC1C(=O)Nc1ccc(Cl)c(Cl)c1` (stereo partly shown) [TCMDC-141410], the “% Inhibition” value was 67.56%.

As to `CCSc1ccccc1CON1C(N)=NC(N)=NC1(C)C` [TCMDC-131324], the “% Inhibition” value was found to be 26.32%.

For `NC(=Nc1nc(-c2ccccn2)cc2ccccc12)c1cccc(Cl)c1` [TCMDC-123745], the “% Inhibition” value came out at 62.24%.

Turning to `CNC(=O)C1Cc2c([nH]c3cc(Br)ccc23)C2(CCN(CCc3ccccc3)CC2)N1` (stereo not shown) [TCMDC-141261], the “% Inhibition” value was found to be 85.59%.

As for `COc1ccc(NC(=O)Nc2ccc(Nc3nc(C)cc(N(C)C)n3)cc2)cc1` [TCMDC-124960], the “% Inhibition” value is recorded as 1.588%.

Regarding `CCN(c1ccccc1)S(=O)(=O)c1ccc(NC(=O)c2cc(-c3cc(C)ccc3O)n[nH]2)cc1` [TCMDC-124308], the “% Inhibition” value came to 51.8%.

For `CC(C)c1ccc(NC(=O)c2cccc(CN3CCCN(Cc4cccc(O)c4)CC3)c2)cc1` [TCMDC-135976], the “% Inhibition” value was found to be -1.635%.

As to `CC(C)c1ccc2[nH]c(C(=O)NC3CCC(N4CCCc5ccc(C#N)cc5C4)CC3)cc2c1` (stereo not drawn) [TCMDC-133503], the “% Inhibition” value stood at -23.75%.

Regarding `N#Cc1ccc(-c2ccc(C(=O)NCCCCN3CCC(c4ccc5c(c4OCc4ccncc4)CCCC5)CC3)cc2)cc1` [TCMDC-138732], the “% Inhibition” value is 54.86%.

`COc1cc(OC)cc(C(=O)Nc2nc(-c3ccc(NC(=O)c4ccccc4)cc3)cs2)c1` [TCMDC-125112]: the “% Inhibition” value came out at -27.73%.

With `Cc1nc(-c2cccc3c(NC(=O)Nc4ccc5nccc(N6CCN(C)CC6)c5c4)cccc23)no1` [TCMDC-139340], the “% Inhibition” value was found to be 66.85%.

Consider `Cc1c(C)c2c(c(C)c1O)CC[C@](C)(C(=O)NC1CCC(CN3CCC(c4c[nH]c5ccccc45)CC3)CC1)O2` (stereo partly shown) [TCMDC-139890], for which the “% Inhibition” value (% Inhibition) was -54.12%.

`CC(C)(C)NS(=O)(=O)c1cc(C(=O)N2CCC(CCN3CCC(O)(c4cccc(C(F)(F)F)c4)CC3)(c3cccc(F)c3)CC2)c(Cl)cc1F` [TCMDC-135886]: the “% Inhibition” value was 93.87%.

With `c1ccc(CNCc2cccc(-c3csc(-c4nc5ccccc5[nH]4)c3)c2)cc1` [TCMDC-132715], the “% Inhibition” value is -5.062%.

`CC(C)C[C@H](NC(=O)c1cc2ccccc2s1)C(=O)N[C@H]1CCN(Cc2ccc(I)c(OCCN3CCCC3)c2)C1` [TCMDC-140287]: the “% Inhibition” value is 56%.

With `CC1(C)CN(CCC2CCC(NC(=O)/C=C/c3ccc(F)cc3F)CC2)Cc2ccc(C#N)cc21` (stereo not shown) [TCMDC-139504], the “% Inhibition” value is reported as 4.044%.

Take `O=C(CCCCCNC(=O)c1ccc(O)c(-c2ccc(Cl)c(Cl)c2)c1)NCCN1CCOCC1` [TCMDC-140848]: the “% Inhibition” value is listed as 9.445%.

The record behind these values is paper PMC4552634, “A New Set of Chemical Starting Points with Plasmodium falciparum Transmission-Blocking Potential for Antimalarial Drug Discovery” (PLoS ONE, 2015).
